Compound activity deposited in PubChem by several laboratories.
Rv3671c inh = inhibits the M. tuberculosis serine protease Rv3671c. P9WHR9. inhibition, % at 5.96 µM. 320,000 tested, 0.048% active. AID 2606; in the data active = inhibition above about 38%;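 also: extracellular domain of Rv3671c used as enzyme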
Mtb UGM inh = blocks M. tuberculosis UGM enzyme. P9WIQ1. purified UGM, fluorescence polarization probe displacement. inhibition, % at 10 µM. 320,000 tested, 0.06% active. AID 504406; in the data active = inhibition above about 10%, passing the limit was not always enough
RecA splice inh = Mtb RecA intein splicing inhibition | inhibition, % (no concentration beside the values) | P9WHJ3 | cell-free RecA intein splicing, fluorescence | 290,000 tested, 0.75% active; in the data active = inhibition above about 30%
Mtb FBA inh = inhibitors of M. tuberculosis fructose-bisphosphate aldolase; 360,000 tested, 2.3% active; inhibition, % at 1 µM; purified M. tuberculosis FBA, fluorescence read-out; in the data active = inhibition above about 27%
Target sequence (P9WQA3 whole entry, looked up): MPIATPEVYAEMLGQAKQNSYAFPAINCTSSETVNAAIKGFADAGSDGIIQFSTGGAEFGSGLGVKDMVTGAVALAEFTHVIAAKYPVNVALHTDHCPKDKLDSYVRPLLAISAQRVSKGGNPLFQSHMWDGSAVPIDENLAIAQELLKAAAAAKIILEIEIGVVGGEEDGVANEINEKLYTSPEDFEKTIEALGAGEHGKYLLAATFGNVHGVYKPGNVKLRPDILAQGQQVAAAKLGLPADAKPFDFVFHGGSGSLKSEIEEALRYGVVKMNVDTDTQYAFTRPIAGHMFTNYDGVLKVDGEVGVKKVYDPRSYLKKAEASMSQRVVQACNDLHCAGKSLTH
GDH-TPI counter = inhibits GDH-TPI coupling enzymes, artifact for Mtb FBA screen; GDH-TPI coupled enzyme counterscreen, NADH absorbance; inhibition, % at 4.8 µM; 360,000 tested, 1.2% active; AID 588335; in the data active = inhibition above about 30%
Mtb bLac sens = beta-lactam sensitization of Mtb H37Rv; M. tuberculosis H37Rv growth with meropenem, percent inhibition; inhibition, % at 25 µM; 330,000 tested, 0.27% active; AID 434955; call rule not given here;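 also: growth measured after seven days incubation then overnight dye step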
Of the large screens only hits and unclear results are named; the others gave an inactive call. An excerpt weighted towards active compounds, which were near 4% of everything screened.

CCN(CC)CCNS(=O)(=O)c1ccc(OC)c(Br)c1	none
Cc1cc(C)cc(NC(=S)N2CCC(NC(=O)C3CCCCC3)CC2)c1	none
CCc1cc(=O)oc2c(C)c(O)c(CN(C)C)cc12	Mtb FBA inh active, GDH-TPI counter 32
COc1ccc(COc2cc(-c3cccc(OC)c3)nc3ccc(NC(C)=O)cc23)cc1	Mtb FBA inh 136
CCOc1ccc(CCNC(=O)CCC(=O)N2CCSc3ccccc32)cc1OCC	none (no result: Mtb UGM inh)
Cc1ccc2cc3cc(C(=O)N4CC(C)CC(C)C4)oc3nc2c1 (centres undefined)	none (no result: RecA splice inh)
CN(C)c1ccc2cc(S(=O)(=O)O)cc(O)c2c1	Mtb FBA inh 169 (no result: Rv3671c inh, Mtb UGM inh, RecA splice inh, Mtb bLac sens)
O=C1NC(=O)/C(=C\c2ccc(Oc3ccc([N+](=O)[O-])cn3)cc2)S1	GDH-TPI counter 35
COc1ccc(/C=N/NC(=O)c2cc(-c3ccccc3OC)nc3ccccc23)cc1COC(C)=O	none
NC(=O)N=Nc1c2[nH]c3ccccc3nc-2c2ccccc12	GDH-TPI counter 36
CCN(CC)CCCNC(=O)c1ccccc1C	none
Cc1ccc(/C=C/C(=O)OCC(=O)N(C)c2c(N)n(Cc3ccccc3)c(=O)[nH]c2=O)o1	GDH-TPI counter 38 (no result: Rv3671c inh, Mtb UGM inh, RecA splice inh, Mtb bLac sens)
N#Cc1nc(-c2cccs2)oc1N1CCOCC1	Mtb FBA inh active
FC(F)(F)c1cc(-c2ccccc2)nc(-n2cncn2)n1	none
CCN1CCN(c2ccc(S(=O)(=O)N3CCCCC3)cc2NC(=O)COc2cc(C)ccc2Cl)CC1	none
CCOP(=O)(OCC)c1nc(-c2ccc(OC)cc2)oc1N1CCOCC1	Mtb FBA inh 174
CC1(C)C=C(c2ccc(C(=O)O)s2)CC(C)(C)N1	none
CN(Cc1ccccc1)C(=O)c1ccc(NC(=O)Cc2cccc(NC(=O)C3CCN(C(=O)C4CCCCC4)CC3)c2)cc1	none (no result: RecA splice inh)
CC(C)(C)OC(=O)N1CCN(C(=O)c2[nH]cnc2C(=O)NCC(=O)OCc2ccccc2)CC1	none
COc1ccc(NCN2C(=O)CCC2=O)cc1	none
COc1ccc(/C=C/c2cc(C(=O)O)c3ccccc3n2)cc1	GDH-TPI counter 32
Cn1c(NC(=O)c2ccccc2F)c(-c2cccs2)c(=O)c2ccccc21	GDH-TPI counter 43
O=C(CSC1=NCCS1)Nc1ccc(S(=O)(=O)NC2CCCCC2)cc1	RecA splice inh 42 (no result: Mtb bLac sens)
CC(=O)NC1C(=O)N(CCc2ccccc2)c2ccc(Br)cc21 (centres undefined)	none (no result: Rv3671c inh, Mtb UGM inh, RecA splice inh, Mtb bLac sens)
COC1C(OC(=O)/C=C/C=C/C=C/C=C/C(=O)O)CCC2(CO2)C1C1(C)OC1CC=C(C)C (centres undefined) (tested in a mixture with another compound)	GDH-TPI counter 64 (no result: Rv3671c inh, Mtb UGM inh, RecA splice inh, Mtb bLac sens)
CC(C)(C)n1nc2c(c1NC(=O)c1ccc(F)c(F)c1)CS(=O)(=O)C2	none
Cc1c(C(=O)O)cccc1-n1c(C)cc(/C=N/NC(=O)c2cc3ccccc3o2)c1C	GDH-TPI counter 39
Cc1ccc(C(=O)NCCN2CCNC2=O)cc1	none
Cc1ccc(NC(=S)/C(=C(\[O-])c2ccc(C)c([N+](=O)[O-])c2)[n+]2ccccc2)cc1C	none (no result: Mtb FBA inh, GDH-TPI counter)
CCOc1ccc(S(=O)(=O)NCc2ccccn2)cc1NC(=O)c1ccccc1	none
COc1ccc(OC)c(-c2cc(C(=O)Nc3cccc(Cl)c3)no2)c1	none
CC(C)(C)OC(=O)COc1cc(OCC(=O)OC(C)(C)C)c2c(=O)cc(-c3ccccc3)oc2c1	Mtb FBA inh 27.8
CCCn1c(=NC(=O)c2ccco2)c(C(=O)OCC)cc2c(=O)n3ccccc3nc21	Mtb FBA inh active
O=C(O)C1CCCCC1C(=O)N1CCCC1 (centres undefined)	none
CCOc1cc(/C=N/NC(=O)C2CCCC2)ccc1OC(C)C	none
C/C(=N\Nc1nccnc1Cl)c1ccc(Cl)c(Cl)c1	GDH-TPI counter 41
CCOc1ccc(NC(=O)CN2CCN(CC(=O)Nc3ccc(N(C)C)cc3)CC2)cc1	none (no result: Rv3671c inh, Mtb UGM inh, Mtb bLac sens)
O=C(Nc1ccc(Cc2ccncc2)cc1)c1cccc([N+](=O)[O-])c1	none
Cc1nn(Cc2ccccc2)c(C)c1/C=N/NC(=O)c1ccccc1O	GDH-TPI counter 36
Cc1ccc(Cn2ncc(Cl)c(Cl)c2=O)cc1	RecA splice inh 38
CN(C)/N=C/c1ccc(P(c2ccc(/C=N/N(C)C)o2)c2ccc(/C=N/N(C)C)o2)o1	GDH-TPI counter 65
Cc1ccnc(N/C=C(/NC(=O)c2ccccc2)C(=O)N/N=C\c2ccc(Cl)cc2)n1	GDH-TPI counter 91
C[C@H]1CN([C@@H](C)CO)S(=O)(=O)c2ccc(-c3ccncc3)cc2O[C@H]1CN(C)C(=O)c1cccc(F)c1	none (no result: Rv3671c inh, Mtb UGM inh, RecA splice inh, Mtb bLac sens)
Cc1ccccc1NC(=O)Cc1nnc(NC(=O)Nc2ccccc2F)s1	none
COc1cccc(-n2c([S-])c(C(=O)Nc3ccc(S(=O)(=O)N4CCOCC4)cc3)[n+]3cc(C(N)=O)ccc23)c1	GDH-TPI counter 31
Cc1cc(=O)oc2cc(OCc3ccc(C(=O)N4CCN(c5ccc([N+](=O)[O-])cc5)CC4)cc3)ccc12	none (no result: Rv3671c inh, Mtb UGM inh, Mtb bLac sens)
COc1cc(/C=C2\NC(=S)NC2=O)ccc1OCc1cccc(C(=O)O)c1	GDH-TPI counter 32
C[C@@H]1CCC(=O)N(CC[C@H](Sc2ccc(Br)cc2)c2ccccc2)CC1	none (no result: RecA splice inh)
Cn1c(=O)c2c(nc(N/N=C/c3ccco3)n2C)n(C)c1=O	GDH-TPI counter 56
Nc1nc(NCc2ccco2)nc(NCCO)c1[N+](=O)[O-]	GDH-TPI counter 32
CCOC(=O)/C=c1\s/c(=C(\C#N)C(=O)NC)n(-c2ccccc2)c1=O	none
Cc1ccc(N=C2NC(=O)/C(=C/c3cccnc3)S2)cc1C	none
CC(=O)Oc1ccc2c3c(c(=O)oc2c1)CCCC3	Mtb FBA inh 195
CCn1cnc2c([N+](=O)[O-])c(NS(=O)(=O)c3ccc(C)cc3)ccc21	none
O=C(O)c1ccc(-c2ccc(-c3ccccc3)cc2)s1	Mtb FBA inh 118
CCN(CC)C(=O)COc1ccc(/C=N/NC(=O)c2cc(-c3ccccc3OC)nc3ccccc23)cc1OC	GDH-TPI counter 42
Nc1nc(NCCCN2CCOCC2)nc(NCc2ccccc2)c1[N+](=O)[O-]	GDH-TPI counter 50
CCOC(=O)c1cc2c(nc1N)CC(C)(C)OC2	Mtb FBA inh 164
CN(C)c1ccc(C=c2c3cc([N+](=O)[O-])ccc3n3c2cc(-c2ccccc2)[n+]3C)cc1	GDH-TPI counter 42 (no result: Rv3671c inh, Mtb UGM inh, RecA splice inh, Mtb bLac sens)
Cc1cc(C)c2cc(CN(CCN(C)C)C(=O)Nc3ccccc3Cl)c(=O)[nH]c2c1	none
CCCN1C(=O)c2ccccc2NC1c1ccc(O)c(OCC)c1 (centres undefined)	Mtb FBA inh 45
COc1ccc(-c2cc(C(=O)N3CCOCC3)c3cc(C)ccc3n2)cc1	Mtb FBA inh 157
O=Cc1ccc(OC(=O)CCCCC(=O)Oc2ccc(C=O)cc2)cc1	none
Cc1ccc(-c2nc3sc(C#N)c(N)n3c(=O)c2C#N)cc1	Mtb UGM inh 13
COCCNC(=O)Nc1ccc2nc(-c3cccs3)c(-c3cccs3)nc2c1	none
CCN(CC)c1ccc(C(=O)N/N=C(\C)c2ccc(OC)c(OC)c2)cc1	GDH-TPI counter 32
COc1cccc(/C=N/n2c(C)nc3ccccc32)c1OC	none
COc1cccc2[nH]c3c(=O)n(CCN(C)C)cnc3c12	Mtb FBA inh 117
CC(C)c1c(C(=O)N/N=C/C=C/c2ccccc2)nnn1-c1nonc1N	GDH-TPI counter 39
Cc1cc(C)cc(Cn2ncc(Cl)c(Cl)c2=O)c1	RecA splice inh 56 (no result: Mtb FBA inh, GDH-TPI counter)
CN(C(=O)NC1CCCCC1)[C@H]1C[C@H]2c3[nH]c4ccccc4c3CCN2C(=O)[C@H]1CO	Mtb FBA inh 152 (no result: Rv3671c inh, Mtb UGM inh, RecA splice inh, Mtb bLac sens)
COC(=O)c1ccc(OC)c(Cn2c(=O)n(C)c(=O)c3sccc32)c1	none
CCC(NC(=O)NC1CCCCC1)c1ccccc1 (centres undefined)	none
